Each structure is given as a SMILES string. Hit rate of the full screen: of about 200,000 compounds, about 18,000 (9%) were called active. Cut-off read from the data, not from the text of the source: active = inhibition above about 50%; inactive = the rest. The entries come from a sample that favours actives as a whole. Where a SMILES comes first, the peptide text is derived from it. The star is where a group is joined. Bz = O=C(c1ccccc1)*

This test is described as follows: antileishmanial activity against promastigotes – primary screen (AID 1063).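 Note: promastigotes grown with compound for 44 hours at 28 °C.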 The conditions noted are these: Leishmania major promastigotes, resazurin fluorescence viability; at 10 µM; stronger effect = higher value. (Resazurin is reduced to fluorescent resorufin, in cell work by metabolically active cells.)
Broadly, the inhibition is the relative decrease from the control value, in per cent. For the compound `CN(C)S(=O)(=O)c1cccc(NC(=S)N/N=C/C(=O)c2ccccc2)c1`, the inhibition is 2.84% (inactive). Under `Cc1ccccc1OCC(O)CN1CCN(c2ccccn2)CC1` (configuration not stated) stands 3.89% (inactive); under `COc1cc(CNc2ncn[nH]2)ccc1OCc1ccccc1C`, -5.58% (inactive). In the case of `Cc1cc(NC(=O)CSc2nc3cc(Cl)ccc3c(=O)n2Cc2ccco2)no1` it was 4.4% (inactive); in that of `Oc1ccccc1N1CCN(C(=S)NCc2ccccc2)CC1`, -5.57% (inactive). In the case of `COc1ccccc1C1=Nc2cccc3cccc(c23)N1` it was 69.7% (active). Regarding `O=C(NCCCN1CCN(Cc2ccccc2)CC1)C1CCN(S(=O)(=O)N2CCCC2)CC1`, the inhibition was -6.76% (inactive).

Take `CC(=O)c1cnc(SCC(=O)O)nc1C`: the inhibition was -12.2% (inactive). Under `COc1ccc(/C=C(\C#N)C(=O)ONC2=NCCCCC2)cc1` stands -4.23% (inactive); under `COC(=O)c1ccc(Oc2nc(Nc3ccc(F)cc3)nc(N3CCCC3)n2)cc1`, 2.39% (inactive). Take `COc1cccc2sc(Nc3nc(C)c(C(C)=O)s3)nc12`: the inhibition is 98.4% (active).

As to `N#C/C(C(=O)N1CCOCC1)=C1/SC(Cc2ccc(F)cc2)C(=O)N1c1ccccc1` (configuration not stated), the inhibition is -0.55% (inactive). Under `COc1ccc(NC(=S)SC)cc1OC` stands 80.4% (active). For the compound `O=C(NC(Cc1ccccc1)C(=O)N1CCCC1C(=O)O)c1ccccc1` (stereo not drawn) (Bz-Phe-Pro-OH; configuration not given here), the inhibition was -8.5% (inactive). In the case of `CN1CCN(/N=C2/C(=O)Nc3ccc([N+](=O)[O-])cc32)CC1` it was -2.49% (inactive); in that of `COC(=O)c1c(CCl)noc1C(=O)NC(C)C`, 100% (active). Under `O=C(Nc1ccc(F)cc1)N1CCN(c2ccc(F)cc2)CC1` stands -0.19% (inactive); under `CC(CN1CCCCC1)OC(=O)c1ccccc1Cl` (configuration not stated), -4.92% (inactive).

For the compound `CCOc1ccc(CCNC(=O)C2=C(C)C(=O)OC23CCC(C)CC3)cc1OCC` (configuration not stated), the inhibition is 5.17% (inactive). Under `Cc1ccc(C(C)(C)C)c(OCCCCN2CCCC2)c1` stands 87.1% (active).

For the compound `COc1ccc(OC)c(NC(=O)CCN2CCC(C)CC2)c1`, the inhibition was 1.65% (inactive). In the case of `COc1ccc(C(C)=O)cc1CSc1nc2nc(C)cc(C)n2n1` it was -4.13% (inactive). Under `Cc1csc(CN(C)C(=O)CC2C(=O)NCCN2CC(C)(C)C)n1` (configuration not stated) stands -1.56% (inactive). Under `Cc1cc(OCCN2CCCC2)ccc1C(C)C` stands 96.4% (active); under `CC(=O)c1c(O)cc2n(c1=O)-c1ccc(Cl)cc1C2(C)C`, -6.77% (inactive). With `COc1ccc(CC(NC(C)=O)C(=O)NC2CCN(C(=O)c3ccc(OC)c(OC)c3)CC2)cc1OC` (configuration not stated), the inhibition is -4.66% (inactive).

With `O=C(COC(=O)c1n[nH]c2ccccc12)NCc1ccccc1`, the inhibition is 3.11% (inactive).

`COc1ccc(N2C(=O)C(Cc3ccccc3)NC2=S)cc1` (configuration not stated): the inhibition is -0.72% (inactive).

Turning to `COc1ccc(C(=O)ON=C2c3ccccc3-c3ccccc32)cc1OC`, the inhibition was -6.29% (inactive). Consider `Cc1cc(C)n(-c2nc(C(F)(F)F)nc3ccccc23)n1`, for which the inhibition is 24.4% (inactive). Under `CCCCNC(=O)c1ccc(-n2c(=S)[nH]c3ccccc3c2=O)cc1` stands 2.08% (inactive); under `O=[N+]([O-])c1ccc(C=Nc2ccc(Cl)cc2Cl)s1`, 100% (active).

With `COc1ccc(NC(=O)CCNS(=O)(=O)c2ccc3c(c2)c(=O)n(C)c(=O)n3C)cc1OC`, the inhibition is -8.95% (inactive). In the case of `O=C(COC(=O)c1ccccc1C(=O)N1CCN(c2ccccc2)CC1)NCc1ccccc1` it was -2.49% (inactive); in that of `CN(CC(=O)Nc1ccc(S(=O)(=O)N2CCCC2)cc1)Cc1ccc(Cl)c(Cl)c1`, 92% (active). Under `COC(=O)c1ccc(C2C(Oc3ccccc3C)C(=O)N2CCc2ccc(OC)c(OC)c2)cc1` (configuration not stated) stands 5.32% (inactive); under `COC(=O)c1ccc(NC(=O)c2ccco2)cc1`, -5.73% (inactive); under `CN1CCN(c2ccc(S(=O)(=O)Nc3ccccc3)cc2[N+](=O)[O-])CC1`, 63.2% (active). Regarding `COc1ccc(CCNC(=O)C(=O)NCc2ccccc2C)cc1OC`, the inhibition is -0.59% (inactive). For the compound `C=CCNc1nc(Nc2ccc(Cl)cc2)nc(OC)n1`, the inhibition is 41.2% (inactive). Under `COc1ccc(S(=O)(=O)Nc2cccnc2)c(Cl)c1Cl` stands 1.47% (inactive); under `CCN(c1ccc2c(c1)OCO2)S(=O)(=O)c1cc(Br)cc2c1N(C(=O)C1CC1)CC2`, 57% (active). In the case of `CCn1ccnc1CN(C)Cc1nc(-c2ccc3c(c2)OCO3)no1` it was 1.95% (inactive); in that of `CCCNC(=O)c1ccc(Cl)c(Cl)c1`, -4.03% (inactive). In the case of `Cc1cc(C)cc(NC(=S)NCCc2c[nH]c3ccccc23)c1` it was 10.6% (inactive). In the case of `O=[N+]([O-])c1ccc(N/N=C2/CCCCC2c2ccccn2)c([N+](=O)[O-])c1` (configuration not stated), the inhibition is 2.5% (inactive). In the case of `O=C(/C=C/c1ccco1)Nc1ccc(Oc2ccccc2)cc1` it was 99.6% (active); in that of `CN(C(=O)CSc1nncc2ccccc12)C1CCCCC1`, 0.99% (inactive); in that of `CC(=O)c1c(C)[nH]c(C(=O)OCC(=O)NCCC(C)C)c1C`, 3.75% (inactive). In the case of `O=C(CC1C(=O)NCCN1Cc1ccc(-c2ccccc2)cc1)NCc1ccncc1` (configuration not stated) it was -2.72% (inactive). Under `COc1cc(C2C(C(=O)Nc3ccccc3OC)=C(C)Nc3ncnn32)ccc1O` (configuration not stated) stands -3.99% (inactive). For `CCc1nnc(NC(=O)CSc2nc3ccccc3c(=O)n2CCCOC)s1`, the inhibition was 11.7% (inactive). Under `CN(C)C(=O)N1CCNCC1` stands -4.41% (inactive). As to `CCS(=O)(=O)c1ccc(O)c(NC(=O)COc2ccc(Cl)cc2)c1`, the inhibition was -12.8% (inactive). Turning to `O=C(COC(=O)CC1CC2CCC1C2)NC(=O)NC1CCCC1` (configuration not stated), the inhibition was -2.24% (inactive). In the case of `CC(C)NC(=S)NN=C1CCCCCCCCCCC1` it was 18.9% (inactive); in that of `O=C(O)c1n[nH]nc1-c1ccccc1`, -4.14% (inactive). Consider `Cc1ccc(OCC(=O)Nc2ccc(S(=O)(=O)Nc3ccccn3)cc2)cc1`, for which the inhibition was -4.12% (inactive). In the case of `CC1CC(C)(C)NC(=S)N1CCC(=O)N1CCN(Cc2ccccc2)CC1` (configuration not stated) it was 0.54% (inactive). Under `O=C(Nc1ccc2c(c1)C(=O)OC2)Nc1cccc2ccccc12` stands -3.46% (inactive).

Regarding `CCOc1ccc(CCN2C(=O)c3cccnc3C2=O)cc1OCC`, the inhibition was -10.8% (inactive). With `COC(=O)C(C(=O)Nc1cccc(Cl)c1C)C1CCCC1` (configuration not stated), the inhibition is -0.21% (inactive). Consider `CC1(C)CC(=O)C(C2c3ccccc3S(=O)(=O)c3ccccc32)C(=O)C1`, for which the inhibition was -3.12% (inactive). Under `O=C(CSc1nnc(C2CC2)n1Cc1ccccc1)Nc1cccnc1Cl` stands 3.75% (inactive). In the case of `Cc1ccc(NC(=S)N(CCCN2CCCC2)Cc2cccn2Cc2ccc(Cl)cc2)cc1`, the inhibition was 99.7% (active). In the case of `O=C(CSc1nc2ccccc2[nH]1)N/N=C/C=C\c1ccccc1[N+](=O)[O-]` it was 40.1% (inactive); in that of `CC(=O)c1ccc(OCCN2CCOCC2)cc1`, -0.55% (inactive). Under `Cc1cc(C)cc(C(=O)NCC(=O)OCC(=O)N2CCCCC2)c1` stands -9.27% (inactive); under `N/C(=N\OC(=O)Cc1ccc([N+](=O)[O-])cc1)c1ccccn1`, 98.7% (active).

With `COc1cc(/C=C2/C(=O)ON=C2C)ccc1OCc1ccccc1F`, the inhibition was 33.4% (inactive). Under `CNC(=S)N/N=C/c1cn(Cc2ccc(C)cc2)c2ccccc12` stands 62.8% (active). Under `Cc1cc(C(=O)CC#N)c(C)n1-c1c(C)n(C)n(-c2ccccc2)c1=O` stands -0.96% (inactive); under `CCCCN(CC(=O)NC(C)(C)C)C(=O)C(=O)Nc1ccc2c(c1)OCCO2`, -6.64% (inactive); under `CC(=O)c1cc(C#N)c(N2CCCCC2)nc1C`, -3.09% (inactive). Under `Cc1c(Cl)c([N+](=O)[O-])nn1Cc1ccc(C(=O)N/N=C\c2cc(Cl)ccc2O)o1` stands 100% (active); under `CCOc1ccc(-n2c(O)c(/C=N/Nc3nc(C)cc(C)n3)c3ccccc3c2=O)cc1`, 14% (inactive).

On to `Cc1cc(C)cc(OCC(=O)Nc2ccc(S(=O)(=O)Nc3ccccn3)cc2)c1`, for which the inhibition is 7.3% (inactive). Under `CCCCc1nc(NCc2ccccc2)c(C#N)c2c1CCCC2` stands 40.6% (inactive). Take `CC(=O)NC1=NN(C(C)=O)C(C)(c2ccc(C)cc2)S1` (configuration not stated): the inhibition was 63.1% (active). Regarding `Cc1ccc(N=C2NC(=O)c3cccc([N+](=O)[O-])c32)cc1`, the inhibition is -1.43% (inactive). In the case of `Cc1nc([N+](=O)[O-])nn1C12CC3CC(CC(Br)(C3)C1)C2`, the inhibition is 98.2% (active). Under `OC(COc1cccc(OCC(O)CN2CCCC2)c1)CN1CCCC1` (configuration not stated) stands -2.43% (inactive); under `Cc1ccc(NC(=O)Cn2c(=O)n(CCC(=O)NC3CCN(Cc4ccccc4)CC3)c(=O)c3ccccc32)cc1`, 0.09% (inactive); under `CC(C)CC(=O)N/C(N)=N/c1nc2ccccc2s1`, 95.3% (active).

Take `COC(=O)Nc1c(C)n(C)n(-c2ccccc2)c1=O`: the inhibition is -8.78% (inactive). Take `O=C(NNC(=S)NCCCN1CCOCC1)c1ccncc1`: the inhibition is -2.18% (inactive).

With `CC(C)(C)C(=O)CSc1nc2ccccc2o1`, the inhibition was 4.86% (inactive). In the case of `CCCNC(=O)c1ccccc1NC(=O)CSCc1ccc(OC)cc1` it was 9.43% (inactive). Under `O=C(Nc1cccnc1)c1ccc(Cl)cc1[N+](=O)[O-]` stands 2.3% (inactive); under `COc1ccc(-n2c(C)nc3c(cnn3-c3ccccc3)c2=O)cc1`, -7.18% (inactive); under `CSCCC(NC(=O)c1ccc(=O)n(C)n1)c1nc2ccccc2[nH]1` (configuration not stated), -5.06% (inactive). In the case of `CCc1ccccc1NC(=O)/C(=C/c1ccccc1)c1ccccc1` it was 66% (active).

The values above are taken from PubChem BioAssay AID1063 (University of Pittsburgh Molecular Library Screening Center, 2008).
